Bioassay records: PubChem, National Center for Advancing Translational Sciences (NCATS)
BAZ2B block = qHTS Assay for Inhibitors of BAZ2B | Potency, µM (highest dose often 114 µM), for the others: at the top dose activity change, negative = inhibition, hits mostly inhibitors | hit rate 4.4% among 360,000 | AID 504333, 2011 | AlphaScreen BAZ2B-H3K14Ac peptide displacement; note: % is set by controls: 0 for no effect and ±100 for the full control effect; nearly all actives have a fitted effect of over 60% in size
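In this displacement format the biotinylated H3(5-23) peptide acetylated at Lys14 serves as ligand at 50 nM, with BAZ2B at 50 nM in PBS pH 7.4 containing 0.01% Tween-20. Donor and acceptor beads are 10 ug/mL final.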
GLS inhibitor = qHTS for Inhibitors of Glutaminase (GLS); GLS enzymatic activity, qHTS titration; Potency, µM (highest dose often 45.5 µM), for the others: at the highest dose activity change, negative = inhibition, hits mostly inhibitors; Glutaminase kidney isoform, mitochondrial (Homo sapiens), O94925; AID 624170, 2012; hit rate 0.21% among 410,000; note: % is set by controls: 0 for no effect and ±100 for the full control effect
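Glutamate formation by hKGA was monitored fluorometrically using coupled glutamate oxidase, HRP and Amplex Red. Substrate was added as 1 mM L-glutamine solution; incubation was 30 min at RT after an initial read.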
HP1b binding inh = HTS for Inhibitors of HP1-beta Chromodomain Interactions with Methylated Histone Tails | Chromobox protein homolog 1 (Homo sapiens), P83916 | AlphaScreen HP1-beta / biotin-H3K9me3 peptide binding | Potency, µM (titrated, usually from 114 µM), inactives show at the top dose activity change, negative = inhibition, actives largely listed as inhibitors | hit rate 0.56% among 390,000 | AID 540317, 2011; note: nearly all actives have a fitted effect of over 70% in size
Target sequence (P83916 whole entry, looked up): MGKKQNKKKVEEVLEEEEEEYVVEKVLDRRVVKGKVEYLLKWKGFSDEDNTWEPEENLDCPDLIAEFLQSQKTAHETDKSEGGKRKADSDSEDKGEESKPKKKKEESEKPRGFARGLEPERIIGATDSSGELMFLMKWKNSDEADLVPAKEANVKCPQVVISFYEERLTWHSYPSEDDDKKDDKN
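HP1-beta protein (50 nM final) preincubated 30 min at room temperature with biotinylated H3(1-18)K9me3 peptide (50 nM) in PBS pH 7.4, 0.01% Tween-20, then compound added for 30 min. AlphaScreen streptavidin donor/nickel chelate acceptor beads (10 ug/mL final), 30 min dark, luminescence read.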
G9a inh = qHTS Assay for Inhibitors of Histone Lysine Methyltransferase G9a | Histone-lysine N-methyltransferase EHMT2 (Homo sapiens), Q96KQ7 | G9a H3K9 monomethylation, AlphaScreen, 2 h | Potency, µM (series often up to 102 µM), for the others: at the top dose activity, negative = inhibition, most hits filed as inhibitors | hit rate 8.8% among 350,000 | AID 504332, 2011; note: % is set by controls: 0 for no effect and ±100 for the full control effect; nearly all actives have a fitted effect of over 75% in size
Target sequence (Q96KQ7 913-1193 limits assumed): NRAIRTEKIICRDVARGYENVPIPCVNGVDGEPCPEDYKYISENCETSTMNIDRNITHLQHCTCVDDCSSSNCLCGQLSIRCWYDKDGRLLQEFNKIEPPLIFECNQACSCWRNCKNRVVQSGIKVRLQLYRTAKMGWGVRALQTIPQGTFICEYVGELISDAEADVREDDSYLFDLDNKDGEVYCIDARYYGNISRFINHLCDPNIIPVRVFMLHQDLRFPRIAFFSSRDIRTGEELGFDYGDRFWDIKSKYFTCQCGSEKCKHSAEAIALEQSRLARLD
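Readings reflect AlphaScreen signal from monomethyl-H3K9 antibody detection. HMT at 20 nM; substrate b-H3K9 500 nM; cofactor SAM 20 uM; 2 h RT reaction; compounds tested as titrations in qHTS with 15 min preincubation.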
JMJD2A Tudor inh = qHTS Assay for Inhibitors of JMJD2A-Tudor Domain | hit rate 4.4% among 390,000 | Lysine-specific demethylase 4A (Homo sapiens), O75164 | Potency, µM (top dose mostly 114 µM), without a hit: at the top dose activity change, negative = inhibition, actives largely listed as inhibitors | AlphaScreen JMJD2A-Tudor / H3K4me3 peptide binding; note: % is set by controls: 0 for no effect and ±100 for the full control effect; nearly all actives have a fitted effect of over 50% in size
* hit, by the source's call; ? = inconclusive; / = no result shown; ! = not confirmed by another sample; [ ] = remark or other dose. The list is not random: actives were taken first. Their share in the collection is about 10%. Calls come from the whole dose curve; as a rule, active = well fitted curve in the direction sought with a large enough effect; inconclusive = small, poorly fitted or top-dose-only effect, or another doubt; inactive = no such curve, though single readings can be large; an effect the other way counts as inactive or inconclusive. Potency is the fitted concentration of half-maximal effect.

SMILES	BAZ2B block	GLS inhibitor	HP1b binding inh	G9a inh	JMJD2A Tudor inh
Oc1ccccc1CNCC12CC3CC(CC(C3)C1)C2	?	3%	12%	-33%	-7%
COc1cccc(CN2CCN(C3CCN(c4cccc(C)c4C)CC3)CC2CCO)c1 (stereo not given)	-35%	-9%	17%	-1%	-33%
Cc1cc(C(=O)Nc2ccc3c(c2)OCO3)no1	-13%	-14%	30%	0%	-14%
CN1CC(c2ccccc2)C2(SC(=S)N(Cc3ccco3)C2=O)C12C(=O)Nc1ccccc12 (stereo not given)	?	-5%	-3%	?	?
CC(Nc1ccc(Cl)cc1)C(=O)NN (stereo not given)	-3%	-12%	19%	-8%[12.7 µM]	0%
CCOc1cc(/C=C2/C(=N)N3C(=NC2=O)SN=C3S(C)(=O)=O)ccc1OC(=O)c1ccco1	50µM*	0%	5%	6%[0.0925 µM]	?
COc1ccc(NC(=O)CN(C)CC(=O)Nc2ccc(N3CCOCC3)cc2)c([N+](=O)[O-])c1	45µM*	-3%	-7%	4%[59 µM]	?
O=C(CSc1nc(-c2ccccc2)ns1)N1CCOCC1	-17%	-10%	-15%	8.9µM*	-14%
CCOC(=O)Nc1c(C(=O)OC)[nH]c2cc(OC)ccc12	-11%	20%	4%	-30%	-22%
COCc1cc(C)nc(SCC(=O)c2ccc(O)c(O)c2)c1C#N	-38%	?	1%	10µM*	22µM*
Nc1cc(=O)[nH]c(SCC(=O)N2N=C(c3ccc(Cl)cc3)CC2c2ccco2)n1 (stereo not given)	?	-16%	-2%	?	-17%
COc1cccc(CN(C)CC2CCCN(CCc3ccccc3C)C2)c1 (stereo not given)	-8%	6%	15%	/	-20%
ON1C2CCCCC2N(O)C1c1ccccc1C(F)(F)F (stereo not given)	-1%	8%	10%	-6%[59 µM]	-6%
O=C(Nc1ccccc1)Nc1cccc2ccccc12	2%	-3%	13%	/	-5%
COc1ccc(C(C(=O)NC2CCCCC2)N(C(=O)Cc2c[nH]c3ccccc23)c2ccc(NC(C)=O)cc2)cc1OC (stereo not given)	-36%	17%	5%	/	-25%
O=C(COc1ccc(Cl)cc1)OCc1csc(Nc2ccccc2)n1	-29%	3%	19%	10µM*	-23%
CCOC(=O)N1CCN(S(=O)(=O)N2CCCC(C(=O)NCc3cccc(OC)c3)C2)CC1 (stereo not given)	0%	0%	23%	29%	-11%
CC(C)=C1C(=O)NN(c2cccc(Cl)c2)C1=O	-31%	?	20%	?	-19%
Cc1cccc(C)c1OCCCCCNCCO	5%	1%	17%	0%[12.7 µM]	-20%
O=C(O)c1cc2c(cc1Cl)N1CCCCCC1=NS2(=O)=O	-14%	-3%	41%	-36%	-19%
COc1ccc(C2C=C(Nc3ccccc3)C(=O)N2c2ccccc2)cc1OC (stereo not given)	-38%	10%	7%	8.9µM*	-23%
Cc1ccc(NNC(=S)Nc2ccc(C(C)C)cc2)c(C)c1	35µM*	?	22µM*	11µM*	14µM*
Cc1cc(=O)[nH]c(N/N=C/C(C)c2ccccc2)n1 (stereo not given)	-27%	4%	-4%	16µM*	1.1µM*
CCC/C(O)=C1\C(=O)CCCC1=NCCCCCC(=O)O	3%	2%	21%	2%	-5%
CCOC(=O)[C@H](CCc1ccccc1)N[C@@H](C)C(=O)N1CCC[C@H]1C(=O)O	-6%	1%	23%	-15%	50µM*!
SMILES	BAZ2B block	GLS inhibitor	HP1b binding inh	G9a inh	JMJD2A Tudor inh
CC(C)c1cc(C(=O)Nc2sc3c(c2C#N)CCC3)no1	-3%	11%	12%	?	-1%
Cc1ccc(C(C)C)cc2c(C)ccc1-2	/	20%	22µM*	13µM*	28µM*
CN1CCN(CC(=O)Nc2ccc(OCc3ccccc3)cc2)CC1	?	/	/	-29%[12.7 µM]	/
O=C(CNC(=S)N(Cc1ccccc1)Cc1cccs1)NCc1ccc(F)cc1	?	-11%	42%	13%	-16%
O=C(O)c1c[nH]c2ccc(S(=O)(=O)N3CCOCC3)cc12	-23%	3%	41%	-8%	-3%
COc1ccc(C(C)=O)cc1COC(=O)c1cc2ccccc2cc1O	-2%	-15%	-13%	45µM*	-19%
CCOC(=O)C1=C(C)NC2=C(C(=O)C(C(=O)OC)C(C)C2)C1c1ccc(OC)c(O)c1 (stereo not given)	5%	27%	18%	17%[0.0925 µM]	39%
NS(=O)(=O)c1ccc(-c2c(-c3ccccc3)sc3ccccc23)cc1	56µM*	-9%	13%	-3%[0.501 µM]	79µM*
CN(C)CCCN1c2ccc3ccccc3c2Sc2cccc(Cl)c21	/	27%	?	/	50µM*
COc1ccc(/C(O)=C2\C(=O)C(=O)N(CCN3CCOCC3)C2c2ccccc2OC)cc1 (stereo not given)	-9%	-3%	30%	?	-5%
CCN(CC)S(=O)(=O)c1ccc(NC(=O)c2ccc(Sc3nncn3C)c([N+](=O)[O-])c2)cc1	-32%	4%	7%	14%[59 µM]	?
O=C(Cc1cccs1)N1CCN(c2ccc([N+](=O)[O-])cc2)CC1	56µM*	-1%	5%	?	-28%
Cn1cc([N+](=O)[O-])c(C(=O)Nc2cc(Oc3cccnc3)cc([N+](=O)[O-])c2)n1	?	8%	11%	45µM*	-19%
NC(=O)CC(NC(=O)c1cccc(Br)c1)c1ccc(NC2CCN(Cc3ccccc3)CC2)c([N+](=O)[O-])c1 (stereo not given)	?	8%	-11%	50µM*	?
COc1ccc(-n2c(Cc3cccn3C)nnc2SCC(=O)NC2CCCCC2)cc1	-37%	0%	-1%	?	-12%
O=[N+]([O-])c1nn(-c2ccc3c(c2)OCCO3)n(O)c1=Nc1ccc(Cl)cc1	?	9%	-5%	?	-30%
CC(C)C(C(=O)Nc1sc2c(c1C#N)CCCCC2)N1C(=O)c2ccccc2C1=O (stereo not given)	50µM*	-9%	11%	?	-28%
CCc1ccc(C2=CC(c3cccc(C)c3)n3c(nc4ccccc43)N2)cc1 (stereo not given)	-1%	-23%	90%	-9%[59 µM]	12%
C=CCOc1ccc(CNc2ccc(NC(=O)CC(C)C)cc2)cc1OC	50µM*	16%	-1%	71µM*	?
CN(C)C(CNC(C(=O)Nc1ccc([N+](=O)[O-])cc1Br)c1ccccc1)c1ccccc1 (stereo not given)	/	2%	?	?	35µM*
C=CCNc1nc(N)c(C(=O)c2ccc3c(c2)OCO3)s1	?	12%	-26%	50µM*	-33%
